Screening data (PubChem BioAssay)
Gal4-VP16 FLuc: VP16 counterscreen qHTS for inhibitors of ROR gamma transcriptional activity; Drosophila S2 Gal4-VP16 UAS-luciferase, luminescence, 20 h; Potency, µM (series often up to 53.6 µM), usual class: inhibitors; actives 3.5% (n = 310,000);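 further: Gal4-VP16 expression switched on by copper sulfate through the metallothionein promoter; nearly all actives have a fitted effect of over 50% in size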
RORgamma inh: qHTS for inhibitors of ROR gamma transcriptional activity | Nuclear receptor ROR-gamma (Mus musculus), P51450 | Drosophila S2 Gal4-RORgamma UAS-luciferase reporter, 20 h | Potency, µM (series often up to 53.6 µM), usual class: inhibitors | actives 5.4% (n = 310,000) | AID 2551, 2010; further: nearly all actives have a fitted effect of over 60% in size
Target sequence (P51450 whole entry, looked up, the tested form may be a part): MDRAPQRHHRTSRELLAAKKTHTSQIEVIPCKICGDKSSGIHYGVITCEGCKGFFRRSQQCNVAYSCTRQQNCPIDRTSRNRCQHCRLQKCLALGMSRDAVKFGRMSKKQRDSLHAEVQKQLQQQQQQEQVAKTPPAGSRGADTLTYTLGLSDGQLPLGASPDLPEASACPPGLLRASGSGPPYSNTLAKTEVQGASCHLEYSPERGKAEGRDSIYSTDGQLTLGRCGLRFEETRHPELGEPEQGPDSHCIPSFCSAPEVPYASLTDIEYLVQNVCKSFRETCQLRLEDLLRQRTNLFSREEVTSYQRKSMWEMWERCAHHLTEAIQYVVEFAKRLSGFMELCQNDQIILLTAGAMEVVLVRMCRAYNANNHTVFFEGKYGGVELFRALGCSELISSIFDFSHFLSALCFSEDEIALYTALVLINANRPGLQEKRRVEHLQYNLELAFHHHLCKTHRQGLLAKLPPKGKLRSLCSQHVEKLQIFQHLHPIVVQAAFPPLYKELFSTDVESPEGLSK
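Compounds are pin-transferred onto Drosophila Schneider cells expressing a copper-inducible Gal4–ROR gamma transactivation domain fusion. After 1 hr, copper sulfate is added to 700 uM final; luciferase is read 20 hr later.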
KinaseGlo FLuc: Counterscreen for Luciferase (Kinase-Glo TM) Inhibition; Luciferin 4-monooxygenase (Photuris pensylvanica), Q27757; Kinase-Glo luciferase, ATP luminescence, 8 min; Potency, µM (titrated, usually from 38.3 µM), most hits filed as inhibitors; actives 0.28% (n = 200,000); further: nearly all actives have a fitted effect of over 60% in size
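Light output from Kinase-Glo luciferase with luciferin and 10 uM ATP in 50 mM imidazole pH 7.2, KCl, MgCl2, Tween 20, BSA; compound pin-delivered, 8-min ambient incubation, then luminescence read.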
Of the large screens only hits and unclear results are named; the others gave an inactive call. Sampled rows, rich in hits. Any-hit rate of the full collection: about 6.4%. The call rests on the fitted dose curve; in most records, active means well fitted curve in the direction sought with a large enough effect; inconclusive means small, poorly fitted or top-dose-only effect, or another doubt; inactive means no such curve, though single readings can be large; an effect the other way counts as inactive or inconclusive.

O=C(c1ccc(Cl)nc1)N1CCN(S(=O)(=O)c2ccccc2)CC1	none (no result: KinaseGlo FLuc)
COc1ccc(CC2=C(O)c3ccccc3C(=O)C2=O)cc1	RORgamma inh inconclusive (no result: KinaseGlo FLuc)
Cn1c(SCc2ccccc2F)nc2cccnc21	none
Cc1ccc(C(=O)Nc2ncc(Cc3ccccc3)s2)o1	Gal4-VP16 FLuc inconclusive, RORgamma inh 11µM (no result: KinaseGlo FLuc)
COc1ccc(C(=O)c2coc3c2C(=O)C(=O)c2ccccc2-3)cc1	Gal4-VP16 FLuc inconclusive, RORgamma inh 11µM (no result: KinaseGlo FLuc)
Cn1cccc1Cc1nnc(SCC(=O)Nc2nccs2)n1C	none (no result: KinaseGlo FLuc)
CC(=O)Nc1ccc(-c2csc(Nc3ccccn3)n2)cc1	none (no result: KinaseGlo FLuc)
COC(=O)Cn1c(=NC(=O)c2cc(-c3cccs3)nc3ccccc23)sc2cc(S(N)(=O)=O)ccc21	Gal4-VP16 FLuc inconclusive
S=C1NC[C@H](CC2CCCCC2)N1CCc1cccc2ccccc12	Gal4-VP16 FLuc 0.63µM, RORgamma inh 0.25µM (no result: KinaseGlo FLuc)
CCOCCn1c2ccccc2c2nc3ccccc3nc21	none (no result: KinaseGlo FLuc)
O=S(=O)(N/N=C\c1cn(-c2ccccc2)nc1-c1ccccc1)c1ccccc1	RORgamma inh inconclusive
c1ccc(CNc2nc(-c3ccccc3)nc3ccccc23)cc1	none (no result: KinaseGlo FLuc)
CC(C)C[C@@H](CC(=O)N[C@H](CC(=O)N[C@@H]1CCCC[C@H]1C(=O)N[C@H](CC(=O)N[C@@H](CCC(=O)O)CC(=O)O)CC(C)C)C(C)C)NC(=O)[C@@H]1CNCC[C@H]1N	none
COc1ccc(S(N)(=O)=O)cc1C(=O)OCC1CCCCC1	none (no result: KinaseGlo FLuc)
O=C(C1CCCN(S(=O)(=O)c2ccc(Br)cc2)C1)N1CCOCC1 (centres undefined)	none (no result: KinaseGlo FLuc)
COC(=O)CCn1nc(-c2ccc(C)cc2)c2ccccc2c1=O	none
CCCCn1nnc(NC(=S)NC(=O)c2ccc(OCC)c([N+](=O)[O-])c2)n1	Gal4-VP16 FLuc 2.5µM, RORgamma inh 2.8µM (no result: KinaseGlo FLuc)
CC(C)CC(=O)NC(=S)Nc1cccc2nsnc12	RORgamma inh 7.94µM
CC1CCCCC1NC(=O)c1cncc(Br)c1 (centres undefined)	none
CCOC(=O)N1CCN(CC(=O)Nc2c(C(=O)OC)[nH]c3ccc(Cl)cc23)CC1	Gal4-VP16 FLuc 7.9µM, RORgamma inh inconclusive
COc1ccc2nc(C)cc(SCC(=O)NNC(=O)COc3ccccc3)c2c1	none
CCCC(C)C(=O)Nc1nc(C)c(-c2csc(Nc3ccc(Cl)cc3)n2)s1 (centres undefined)	Gal4-VP16 FLuc 11µM, RORgamma inh inconclusive
Cc1ccc(C(=O)N2CCC(C)CC2)cc1NC1=NC2CS(=O)(=O)CC2S1 (centres undefined)	none (no result: KinaseGlo FLuc)
CCc1nc(SCC(=O)Nc2nnc(CC)s2)c2c(=O)n(C)c(=O)n(C)c2n1	Gal4-VP16 FLuc inconclusive (no result: KinaseGlo FLuc)
O=C(CCN1CCC(c2ccccc2)C1)c1ccccc1 (centres undefined)	none
CC1(C)Cc2ccccc2C(NNC(=O)c2ccccn2)=N1	Gal4-VP16 FLuc 0.1µM, RORgamma inh 0.05µM
COc1ccc(C/C(C)=N/NC(=S)Nc2ccc(Cl)cc2)cc1	Gal4-VP16 FLuc inconclusive, RORgamma inh 11µM (no result: KinaseGlo FLuc)
Cc1cc(C(=O)COC(=O)c2cccnc2Cl)c(C)n1-c1c(C)n(C)n(-c2ccccc2)c1=O	none
CCOC(=O)C1CC(C)=C(C)CC1C(=O)O (centres undefined)	none (no result: KinaseGlo FLuc)
COC(=O)c1ccc(COc2ccc(/C=C(\C#N)c3nc4ccccc4[nH]3)cc2OC)o1	none
COc1ccc(-c2nc(NC(=O)c3ccc(OCC(=O)Nc4ccc(F)cc4)c(OC)c3)sc2C)cc1	Gal4-VP16 FLuc 20µM, RORgamma inh inconclusive
COc1cccc(OC)c1C(=O)NC(=S)NCc1cccnc1	none (no result: KinaseGlo FLuc)
CCCCn1c(CN2CCN(c3ccccc3)CC2)nc2c1c(=O)n(C)c(=O)n2C	Gal4-VP16 FLuc 6.3µM
CCOc1ccc(-n2nc3ccc(NC(=O)c4ccc5c(c4)OCCO5)cc3n2)cc1	Gal4-VP16 FLuc 11µM, RORgamma inh 10µM
CN(C)C(=O)C1C2NC(=S)N(c3ccc(Cl)cc3)C1(C)Oc1ccc(Cl)cc12 (centres undefined)	Gal4-VP16 FLuc inconclusive, RORgamma inh 10µM
Cc1cc(/C=N/Nc2ccc([N+](=O)[O-])cn2)c(C)n1-c1ccccc1	Gal4-VP16 FLuc inconclusive
NC(=S)N/N=C/c1ccccc1	Gal4-VP16 FLuc 20µM, RORgamma inh 16µM
C/C(=N\NC(=S)NC(C)C)c1ccccc1OC(F)F	Gal4-VP16 FLuc 5.62µM, RORgamma inh 1.78µM
COCCNc1ccnc(-c2ccccc2C(F)(F)F)n1	none (no result: KinaseGlo FLuc)
O=C(/C=C/c1ccc(S(=O)(=O)N2CCOCC2)cc1)NC(=S)Nc1ccc(Cl)cc1Cl	RORgamma inh 11µM
Cc1ccc(-c2nn(C(C)(C)C)c3ncnc(NS(=O)(=O)c4ccc([N+](=O)[O-])cc4)c23)cc1	RORgamma inh 13µM
CC(=O)c1ccc(NC(=S)NC(=O)c2c(Cl)c(C)nn2C)cc1	RORgamma inh inconclusive
Cc1ccc(S(=O)(=O)NNC(=S)NC(=O)c2ccc([N+](=O)[O-])cc2)cc1	Gal4-VP16 FLuc inconclusive
COc1ccc2c(c1)c(CC(=O)NCc1ccc3c(c1)OCO3)c(C)n2C(=O)c1ccc(Cl)cc1	none
CCOc1cc(N2CCOCC2)c(OCC)cc1NC(=O)Cc1ccccc1OC	Gal4-VP16 FLuc 22.4µM
O=C(CCN1C(=O)/C(=C/c2cccs2)SC1=S)NC1=NCCS1	Gal4-VP16 FLuc inconclusive, RORgamma inh 16µM
N=c1n(CCN2CCOCC2)c2ccccc2n1CC(=O)c1ccc(Cl)c(Cl)c1	Gal4-VP16 FLuc 4µM, RORgamma inh inconclusive
O=[N+]([O-])c1ccc(Cl)c(/C=N/n2c(-c3ccncc3)n[nH]c2=S)c1	none (no result: KinaseGlo FLuc)
Clc1ccc(-c2nnc(-c3ccccc3)o2)c(Cl)c1	Gal4-VP16 FLuc inconclusive, KinaseGlo FLuc inconclusive
Cc1ccc(N(CC2CO2)S(=O)(=O)c2ccc([N+](=O)[O-])cc2)cc1 (centres undefined)	none (no result: KinaseGlo FLuc)
O=C(CSc1cccc2cccnc12)Nc1cccc(S(=O)(=O)N2CCOCC2)c1	none
COc1cnc(-c2ccccc2)nc1Oc1ccc(C(C)(C)C)cc1	none
O=C(COC(=O)c1cc2ccccc2oc1=O)Nc1ccc(F)cc1F	none (no result: KinaseGlo FLuc)
CCOC(=O)C(C(=O)OCC)C(C(=O)OCC)N1CCOCC1 (centres undefined)	Gal4-VP16 FLuc 5.6µM
O=C(O)Cn1cc(/C=N/Nc2ccc([N+](=O)[O-])cn2)c2ccccc21	none (no result: KinaseGlo FLuc)
Cc1ccc(S(=O)(=O)N2CCN(C(=O)c3ccc(N4CCCCC4)c([N+](=O)[O-])c3)CC2)cc1	RORgamma inh inconclusive (no result: KinaseGlo FLuc)
CC1CCN(C(=O)c2[nH]cnc2C(=O)N[C@@H](C)C(=O)OCc2ccccc2)CC1	none (no result: KinaseGlo FLuc)
CCOC(=O)c1sc(NC(=O)/C=C/c2ccc(F)cc2)nc1C	none
CS(=O)(=O)N1CCC2(CCN(Cc3ccncc3)CC2)CC1	none
Cc1cc(OC(C)C(=O)N(Cc2ccco2)C2CCS(=O)(=O)C2)cc(C)c1Cl (centres undefined)	none (no result: KinaseGlo FLuc)
CCN(CC(=O)NC(=O)NCc1ccccc1)Cc1ccccc1	none (no result: KinaseGlo FLuc)
COc1ccc(C(=O)NC(Cn2ccnc2)C(C)(C)C)cc1OC1CCN(C(C)C)CC1 (centres undefined)	none (no result: KinaseGlo FLuc)
COc1cc(CN2CCC(C(=O)NCCC(C)C)CC2)ccc1OCc1ccccc1	none (no result: KinaseGlo FLuc)
O=C(CCN1CCc2ccccc2C1)c1ccc2c(c1)OCCO2	Gal4-VP16 FLuc 4.47µM, RORgamma inh 3.16µM
O=C(COC(=O)c1cc([N+](=O)[O-])ccc1N1CCOCC1)NCc1ccc(Cl)cc1Cl	none (no result: KinaseGlo FLuc)
CN(c1ccccc1)S(=O)(=O)c1ccc(C(=O)Nc2nnc(-c3ccco3)o2)cc1	Gal4-VP16 FLuc 1.1µM, RORgamma inh 0.71µM
CCOC(=O)C1CCCN(S(=O)(=O)c2ccc(C)cc2)C1 (centres undefined)	RORgamma inh inconclusive
COc1ccc(C(=O)NN(C)c2nc(C(F)(F)F)nc3ccccc23)cc1	Gal4-VP16 FLuc inconclusive, RORgamma inh 3.16µM
COc1cc(OC)cc(C(=O)N[C@H](C(=O)NCc2cccs2)C(C)C)c1	none
Cc1cccc(-c2ocnc2C(=O)N2CCN(C(=O)c3cccs3)CC2)c1	none (no result: KinaseGlo FLuc)
CCOc1cccc(C(=O)NC(=S)Nc2ccc3c(c2)OCCO3)c1	RORgamma inh 7.9µM
OCC(O)C(O)C(O)C(O)C(O)CO (centres undefined)	none
NC(=O)Cn1c(=O)n(C2CCCCC2)c(=O)c2c3c(sc21)CCCCC3	none
